Laboratory results as given in PubChem BioAssay (NCI).
This is part of a sample that, as a whole, favours compounds with a hit. Of some 79,000 tested, about 15% had one in any assay. Calls of active or inactive are those of the source. Cut-off read from the data, not from the text of the source: active = growth inhibition above about 70%; inactive = the rest.

Assays:
[1] = NCI Yeast Anticancer Drug Screen. Data for the rad50 strain (AID 155);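 note: 0% = growth of vehicle-only cultures of the same strain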; settings: S. cerevisiae rad50 strain growth inhibition, stronger effect = higher value
Outline: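 Vehicle-treated cultures provide the reference for the growth inhibition reported for compound-exposed, repair-deficient yeast.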

[2] = NCI Yeast Anticancer Drug Screen. Data for the mec2-1 strain (AID 157); settings: S. cerevisiae mec2-1 strain, stronger effect = higher value
Outline: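 mec2-1 yeast strain, carrying an alteration in DNA damage repair or cell cycle control, was exposed to compounds; growth inhibition was measured relative to vehicle-treated controls.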

[3] = NCI Yeast Anticancer Drug Screen. Data for the sgs1 mgt1 strain (AID 161);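 note: 0% = growth of cultures given vehicle only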; settings: S. cerevisiae sgs1 mgt1 strain, stronger effect = higher value
Outline: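 Yeast cells carrying a defined DNA-repair defect were exposed to test compounds. Growth inhibition was measured relative to vehicle-treated controls.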

[4] = NCI Yeast Anticancer Drug Screen. Data for the cln2 rad14 strain (AID 165);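 note: 0% = growth equal to vehicle treated cultures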; settings: S. cerevisiae cln2 rad14 strain, stronger effect = higher value
Outline: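 Yeast carrying cln2 and rad14 alterations (cell cycle control and DNA damage repair) were exposed to compounds. Growth inhibition was measured against vehicle-treated controls.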

[5] = NCI Yeast Anticancer Drug Screen. Data for the bub3 strain (AID 167); settings: S. cerevisiae bub3 mutant strain, stronger effect = higher value
Outline: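 Mutant yeast screening strain plus compound; vehicle-treated cultures serve as the 0% inhibition reference.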

[6] = NCI Yeast Anticancer Drug Screen. Data for the mlh1 rad18 strain (AID 175); settings: S. cerevisiae mlh1 rad18 strain growth inhibition, stronger effect = higher value
Outline: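 Growth inhibition of the yeast strain was measured after compound exposure and expressed relative to vehicle-treated controls. The strain carries defined defects in DNA damage repair.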

[7] = at 5.0 µM (retest, dose inferred, filed as 0.5)
[8] = at 50.0 µM (retest, dose inferred, filed as 5.0)

Measured: growth inhibition

O=C1CCCCC1Sc1ccc(Cl)cc1 (stereo not given)
active: [1]; [8] 94% | [1]; at 50.0 µM 91.2% | [2]; [8] 95% | [2]; at 50.0 µM 91.1% | [3]; [8] 87% | [3]; at 50.0 µM 96.3% | [4]; [8] 76% | [4]; at 50.0 µM 76.1% | [5]; [8] 96% | [5]; at 50.0 µM 85.2% | [6]; [8] 94% | [6]; at 50.0 µM 87.5%
inactive: [1]; [7] 1% | [2]; [7] 2% | [3]; [7] 2% | [4]; [7] -4% | [5]; [7] 3% | [6]; [7] 2%

COC(=O)C1(C)CC2C(C)(CCC3(C)C4=CC=C5C(=CC(=O)C(O)=C5C)C4(C)CCC23C)CC1O (stereo not given)
inactive: [1]; [7] 44% | [2]; [7] 44% | [3]; [7] 48% | [4]; [7] 51% | [6]; [7] 50%
active: [1]; [8] 98% | [1]; at 50.0 µM 85.8% | [2]; [8] 98% | [2]; at 50.0 µM 87.9% | [3]; [8] 98% | [3]; at 50.0 µM 90.3% | [4]; [8] 97% | [4]; at 50.0 µM 88% | [5]; [7] 75% | [5]; [8] 98% | [5]; at 50.0 µM 87.3% | [6]; [8] 96% | [6]; at 50.0 µM 85.8%

O=C(CCl)NC(=O)N(/N=C/c1ccco1)c1ccccc1
inactive: [1]; [7] -1% | [1]; [8] 52% | [1]; at 50.0 µM 44.8% | [2]; [7] 3% | [2]; [8] 60% | [2]; at 50.0 µM 47% | [3]; [7] -4% | [3]; [8] 38% | [3]; at 50.0 µM 55.2% | [4]; [7] 1% | [4]; [8] 24% | [4]; at 50.0 µM -16.1% | [5]; [7] 3% | [5]; at 50.0 µM 59.2% | [6]; [7] 3% | [6]; [8] 68% | [6]; at 50.0 µM 58%
active: [5]; [8] 83%

CCCCCOC(=S)SSSC(=S)OCCCCC
inactive: [1]; [7] -38% | [1]; at 50.0 µM 8.65% | [2]; [7] 44% | [2]; at 50.0 µM 4.7% | [3]; [7] 6% | [3]; at 50.0 µM 22.1% | [4]; [7] -13% | [4]; [8] 66% | [4]; at 50.0 µM -0.1% | [5]; [7] 0% | [5]; at 50.0 µM 28.2% | [6]; [7] 16% | [6]; at 50.0 µM 21.9%
active: [1]; [8] 96% | [2]; [8] 99% | [3]; [8] 97% | [5]; [8] 98% | [6]; [8] 97%

N#CC(C(=O)C(=O)Nc1ccc(Cl)cc1)c1c(Cl)cccc1Cl (stereo not given)
inactive: [1]; [7] 12% | [1]; [8] 1% | [1]; at 50.0 µM 56.2% | [2]; [7] 7% | [2]; [8] 11% | [2]; at 50.0 µM 7.5% | [3]; [7] 24% | [3]; [8] 8% | [3]; at 50.0 µM 28.8% | [4]; [7] 18% | [4]; [8] 10% | [4]; at 50.0 µM -22.4% | [5]; [7] 27% | [5]; [8] 6% | [5]; at 50.0 µM 8.2% | [6]; [7] 14% | [6]; [8] 3% | [6]; at 50.0 µM 24.9%

Clc1ccccc1CN1COc2c(cc(Cl)c3cccnc23)C1
active: [1]; [8] 99% | [1]; at 50.0 µM 98.6% | [2]; [8] 99% | [2]; at 50.0 µM 99.5% | [3]; [7] 87% | [3]; [8] 100% | [3]; at 50.0 µM 99.4% | [4]; [8] 99% | [4]; at 50.0 µM 98.8% | [5]; [8] 99% | [5]; at 50.0 µM 99.3% | [6]; [7] 97% | [6]; [8] 99% | [6]; at 50.0 µM 99%
inactive: [1]; [7] 21% | [2]; [7] 6% | [4]; [7] 6% | [5]; [7] 61%

Cn1ncc2c(Nc3ccccc3)nc(Nc3ccccc3)nc21
inactive: [1]; [7] -1% | [1]; [8] 7% | [1]; at 50.0 µM 54.1% | [2]; [7] -5% | [2]; [8] -33% | [2]; at 50.0 µM 54.1% | [3]; [7] -1% | [3]; [8] 8% | [3]; at 50.0 µM 56.5% | [4]; [7] 5% | [4]; [8] 0% | [4]; at 50.0 µM 44.5% | [5]; [7] -1% | [5]; [8] -17% | [6]; [7] 5% | [6]; [8] 15%
active: [5]; at 50.0 µM 72.5% | [6]; at 50.0 µM 80.4%

CCOC(=O)Sc1nc2ccccc2[nH]1
inactive: [1]; [7] 4% | [1]; [8] 6% | [1]; at 50.0 µM 53.2% | [2]; [7] 2% | [2]; [8] 3% | [2]; at 50.0 µM 25.2% | [3]; [7] 4% | [3]; [8] 0% | [3]; at 50.0 µM 62.1% | [4]; [7] 3% | [4]; [8] 1% | [4]; at 50.0 µM 13.7% | [5]; [7] 2% | [5]; [8] 2% | [5]; at 50.0 µM 7.45% | [6]; [7] 0% | [6]; [8] 7% | [6]; at 50.0 µM 29.4%

Clc1ccc(Oc2nc(Cl)nc3[nH]ncc23)cc1
inactive: [1]; [7] 7% | [1]; [8] 35% | [1]; at 50.0 µM 38% | [2]; [7] 4% | [2]; [8] 58% | [2]; at 50.0 µM 30.6% | [3]; [7] 11% | [4]; [7] 8% | [4]; [8] 32% | [4]; at 50.0 µM -4.85% | [5]; [7] 7% | [5]; [8] 37% | [5]; at 50.0 µM 18.4% | [6]; [7] 10% | [6]; [8] 68% | [6]; at 50.0 µM 40.1%
active: [3]; [8] 78% | [3]; at 50.0 µM 72.9%

COC(=O)C1=C(C(=O)OC)C2C(C)=CC(C)=CN2C(C(=O)OC)=C1C(=O)OC (stereo not given)
inactive: [1]; [7] -1% | [1]; [8] -7% | [1]; at 50.0 µM 11.2% | [2]; [7] 0% | [2]; [8] 2% | [2]; at 50.0 µM 5.8% | [3]; [7] -10% | [3]; [8] 4% | [3]; at 50.0 µM 2.3% | [4]; [7] -2% | [4]; [8] -5% | [5]; [7] 2% | [5]; [8] -3% | [5]; at 50.0 µM -6.7% | [6]; [7] -4% | [6]; [8] -4% | [6]; at 50.0 µM 25.4%
active: [4]; at 50.0 µM 74.3%
